PubChem BioAssay (NCI)
This is part of a sample that, as a whole, favours compounds with a hit. Of some 79,000 tested, about 15% had one in any assay. Unmarked numbers belong to inactive results. The source made the active and inactive calls. Rule as the data show it: active = growth inhibition above about 70%; inactive = the rest. Where a SMILES comes first, the peptide text is derived from it. The star is where a group is joined. Trt = c1ccc(C(c2ccccc2)(c2ccccc2)*)cc1; Cbz = O=C(OCc1ccccc1)*

Experiments:
[1] = NCI Yeast Anticancer Drug Screen. Data for the rad50 strain (AID 155);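 also: 0% = growth of vehicle-only cultures of the same strain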; conditions: S. cerevisiae rad50 strain growth inhibition, hits give high values
Summary of the method: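 DNA repair mutant yeast, compound exposure, growth read-out; inhibition is taken relative to vehicle.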

[2] = NCI Yeast Anticancer Drug Screen. Data for the mec2-1 strain (AID 157); conditions: S. cerevisiae mec2-1 strain, hits give high values
Summary of the method: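 Using mec2-1 yeast: add compound, measure growth, express inhibition versus vehicle-treated cultures.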

[3] = NCI Yeast Anticancer Drug Screen. Data for the sgs1 mgt1 strain (AID 161);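 also: 0% = growth of cultures given vehicle only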; conditions: S. cerevisiae sgs1 mgt1 strain, hits give high values
Summary of the method: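 Percent growth inhibition was derived by comparing compound-exposed mutant yeast with vehicle-exposed cultures. The strain carries alterations in DNA damage repair.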

[4] = NCI Yeast Anticancer Drug Screen. Data for the cln2 rad14 strain (AID 165);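 also: 0% = growth equal to vehicle treated cultures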; conditions: S. cerevisiae cln2 rad14 strain, hits give high values
Summary of the method: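 Yeast strain cln2 rad14, bearing defects in cell cycle control and DNA repair, serves as the test system; values reflect growth inhibition compared with vehicle.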

[5] = NCI Yeast Anticancer Drug Screen. Data for the bub3 strain (AID 167); conditions: S. cerevisiae bub3 mutant strain, hits give high values
Summary of the method: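 In this screen, a yeast mutant lacking normal mitotic checkpoint function is challenged with compound. Relative growth versus vehicle gives the inhibition value.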

[6] = NCI Yeast Anticancer Drug Screen. Data for the mlh1 rad18 strain (AID 175); conditions: S. cerevisiae mlh1 rad18 strain growth inhibition, hits give high values
Summary of the method: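 Steps: expose repair-defective yeast to compound; measure growth; express inhibition against vehicle-treated controls.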

[7] = at 5.0 µM (retest, dose inferred, filed as 0.5)
[8] = at 50.0 µM (retest, dose inferred, filed as 5.0)

SMILES	growth inhibition [1, 7]	growth inhibition [1, 8]	growth inhibition ([1]; at 50.0 µM)	growth inhibition [2, 7]	growth inhibition [2, 8]	growth inhibition ([2]; at 50.0 µM)	growth inhibition [3, 7]	growth inhibition [3, 8]	growth inhibition ([3]; at 50.0 µM)	growth inhibition [4, 7]	growth inhibition [4, 8]	growth inhibition ([4]; at 50.0 µM)	growth inhibition [5, 7]	growth inhibition [5, 8]	growth inhibition ([5]; at 50.0 µM)	growth inhibition [6, 7]	growth inhibition [6, 8]	growth inhibition ([6]; at 50.0 µM)
O=C1C=CC(=O)C(Sc2ccccc2)=C1	-3%	98% (active)	96.8% (active)	7%	99% (active)	98.9% (active)	-4%	98% (active)	89.5% (active)	-14%	93% (active)	93.3% (active)	-10%	99% (active)	94.1% (active)	24%	98% (active)	95.3% (active)
CSc1nc(NN)cc(-c2ccccc2)n1	0%	23%	12.5%	24%	19%	50.3%	0%	57%	56.7%	2%	-2%	3.1%	-3%	68%	81.2% (active)	-1%	54%	79.3% (active)
O=[N+]([O-])c1ccc2c(c1)Cc1cc(O)c(I)cc1-2	3%	91% (active)	97.5% (active)	13%	92% (active)	97.8% (active)	3%	93% (active)	96.7% (active)	-10%	91% (active)	95.2% (active)	-4%	93% (active)	95.8% (active)	-2%	95% (active)	97.2% (active)
Nc1n[n+](-c2ccccc2)no1	34%	81% (active)	61%	16%	46%	33.4%	24%	60%	56.6%	45%	59%	23%	43%	59%	45.2%	31%	68%	70.6% (active)
CSC(=S)N/N=C(\C)c1nccnc1C	5%	98% (active)	98.7% (active)	7%	99% (active)	98.9% (active)	3%	98% (active)	98.7% (active)	-10%	97% (active)	98% (active)	21%	98% (active)	99% (active)	5%	98% (active)	98.9% (active)
CSc1ccc(/C=N/NC(N)=S)cc1	-150%	-19%	91% (active)	-53%	-4%	76% (active)	-65%	12%	81.3% (active)	-65%	-19%	43.7%	-63%	-3%	86.5% (active)	-119%	1%	84.7% (active)
O=C(c1ccco1)N(C(=S)N1CCN(c2ccccn2)CC1)c1ccccc1	3%	76% (active)	77.2% (active)	8%	51%	47.4%	-1%	71% (active)	63.4%	31%	53%	36.5%	-2%	60%	53%	-2%	78% (active)	57.4%
S=C(N/N=C(/c1ccccc1)c1ccccn1)Nc1cccc(Cl)c1	48%	88% (active)	2.05%	32%	91% (active)	3.3%	24%	88% (active)	41.6%	25%	88% (active)	17.6%	40%	85% (active)	20.1%	36%	89% (active)	26.1%
COC(=O)C(CSC(c1ccccc1)(c1ccccc1)c1ccccc1)NC(=O)C(CC(N)=O)NC(=O)OCc1ccccc1 (stereo not drawn) (Cbz-Asn-Cys(Trt)-OMe; configuration not given here)	32%	84% (active)	73.5% (active)	13%	89% (active)	68.2%	17%	94% (active)	72.5% (active)	27%	94% (active)	72% (active)	15%	94% (active)	68.8%	27%	88% (active)	68.9%
N#C/C=C(\c1ccccc1)c1c[nH]c2ccccc12	-144%	97% (active)	97.5% (active)	-46%	99% (active)	98.1% (active)	-62%	98% (active)	98.7% (active)	-58%	98% (active)	95.8% (active)	-63%	97% (active)	97% (active)	-120%	98% (active)	98.2% (active)
CC(=Nc1ccc(N(C)C)cc1)c1ccccc1	-8%	60%	69.7%	-11%	78% (active)	54.8%	-5%	70% (active)	46%	-26%	53%	45.4%	-15%	88% (active)	71.7% (active)	-15%	78% (active)	71% (active)
Cc1ccc(NC(=O)CSC(N)=O)cc1	4%	92% (active)	97.5% (active)	4%	96% (active)	98.5% (active)	3%	94% (active)	99.1% (active)	2%	94% (active)	97.5% (active)	4%	96% (active)	97.8% (active)	2%	94% (active)	97.7% (active)
CCC[CH2][Sn]([CH2]CCC)([O]C(=O)C(OC(C)=O)c1ccccc1)[O]C(=O)C(OC(C)=O)c1ccccc1 (configuration not stated)	52%	98% (active)	98.5% (active)	43%	98% (active)	97.8% (active)	45%	97% (active)	98.5% (active)	31%	97% (active)	96.4% (active)	71% (active)	97% (active)	98% (active)	60%	98% (active)	98.5% (active)
Cc1occc1C(=S)Nc1ccc(Cl)c(C(=O)OCC(C)C)c1	28%	59%	61.3%	19%	45%	55.1%	34%	71% (active)	58.8%	25%	71% (active)	57.6%	30%	78% (active)	57.1%	33%	73% (active)	41.3%
O=C(Nc1cccc(Br)c1)Oc1cccc2cccnc12	61%	97% (active)	85.7% (active)	65%	99% (active)	89.8% (active)	99% (active)	99% (active)	85.3% (active)	76% (active)	99% (active)	81.1% (active)	91% (active)	73% (active)	87.8% (active)	64%	98% (active)	85% (active)
Oc1c(Br)c(Br)c(O)c(Br)c1Br	12%	50%	98.9% (active)	7%	33%	99.2% (active)	7%	58%	94.5% (active)	5%	13%	37.5%	8%	42%	97.8% (active)	10%	35%	98% (active)
CC(C)c1ccc(/C=C2\CSCC3=C2NC(=S)NC3c2ccc(C(C)C)cc2)cc1 (configuration not stated)	-6%	83% (active)	98.3% (active)	-17%	92% (active)	98.7% (active)	-13%	87% (active)	98.9% (active)	-3%	83% (active)	98.6% (active)	-13%	95% (active)	98.7% (active)	-4%	94% (active)	98.4% (active)
O=C(O)CCC(=O)c1ccc(C2CCCC2)c2ccccc12	1%	28%	69.8%	-3%	24%	78.8% (active)	3%	34%	68.3%	-17%	42%	72.7% (active)	-13%	46%	70.3% (active)	-6%	11%	86.6% (active)
N#CCCN(CCCN1CCOCC1)C(=S)Nc1cccc(C(F)(F)F)c1	34%	44%	42.9%	23%	33%	35.8%	41%	37%	71.1% (active)	41%	60%	59.5%	49%	58%	49.8%	48%	61%	36%
